Compounds without any hit were thinned out: in the full panel of roughly 79,000, 15% have a hit. A number with no mark means an inactive call. Activity calls are given as the source filed them. Rule as the data show it: active = growth inhibition above about 70%; inactive = the rest. Where a SMILES comes first, the peptide text is derived from it. The star is where a group is joined. Cbz = O=C(OCc1ccccc1)*
Experiment: NCI Yeast Anticancer Drug Screen. Data for the mlh1 rad18 strain (AID 175)
Conditions: S. cerevisiae mlh1 rad18 strain growth inhibition; at 50.0 µM; hits give high values
Summary of the method: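 Genetically defined yeast (DNA repair-deficient) exposed to compounds; growth inhibition determined relative to vehicle.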

| Compound | growth inhibition |
| --- | --- |
| COc1cc(O)c(C(C)=O)c(OC)c1 | -2.05% |
| Cc1n[nH]c(=O)n1Nc1ccccc1 | 6.6% |
| O=S(=O)(Cc1c(Cl)c(Cl)c(Cl)c(Cl)c1Cl)c1ccc(Cl)cc1 | -2.4% |
| CCC(=O)C1(CCCN(C)C)c2ccccc2Sc2ccccc21 | 4.6% |
| O=C1OCCC1(Cc1ccc(Cl)cc1)Cc1ccc(Cl)cc1 | -3.05% |
| NC(=O)c1ncnc2nc[nH]c12 | -10.6% |
| Oc1cc2nc3ccccc3nc2c2ccc(Br)cc12 | -14.1% |
| Cn1ccc(=S)c2ccccc21 | 19.5% |
| Cc1c(-c2ccc3c(c2)OCO3)sc(N)c1C#N | -7.75% |
| C/C=C(\C)C(=O)N1c2ccccc2CC1c1c(C)[nH]c2ccccc12 (stereo not given) | 11.1% |
| CCCc1ccc(N=Cc2cc(OC)c(OC)c(OC)c2)cc1 | 21.6% |
| O=NN(CCCl)C(=O)Oc1ccc2ccccc2c1 | -0.5% |
| CC(=O)Nc1cccc(OCCOc2ccccc2[N+](=O)[O-])c1 | 8.2% |
| COC1C(O)CC(OC2CC(OC3CC(O[C@@H]4C(=O)c5c(cc6cc(OC7CC(OC8CC(O)C(O)C(C)O8)C(O)C(C)O7)c(C)c(O)c6c5O)C[C@H]4[C@H](OC)C(=O)[C@@H](O)[C@@H](C)O)OC(C)C3O)OC(C)C2O)OC1C (stereo not given in full) | 48.5% |
| NC(CO)C(O)c1ccc([N+](=O)[O-])cc1 (stereo not given) | -13.7% |
| Cc1no[n+]([O-])c1NC(=O)OCc1ccccc1 | 6.9% |
| COC1/C=C/OC2(C)Oc3c(C)c(O)c4c(O)c(c5c(nc(-c6ccco6)n5-c5ccccc5)c4c3C2=O)NC(=O)/C(C)=C\C=C\C(C)C(O)C(C)C(O)C(C)C(OC(C)=O)C1C (stereo not given) | -22.7% |
| Cc1ccc(C(C)C)nc1 | 26.7% |
| Cc1c2oc3c(C)ccc(C(=O)NCCN4CCN(c5ccccc5)CC4)c3nc-2c(C(=O)NCCN2CCN(c3ccccc3)CC2)c(N)c1=O | -32.6% |
| CNC(=O)Nc1ccc(Cl)cc1C(=O)O | -7.45% |

| Compound | growth inhibition |
| --- | --- |
| O=C(CNC(=O)C(CCC(=O)OCc1ccccc1)NC(=O)OCc1ccccc1)NCC(=O)Oc1ccc([N+](=O)[O-])cc1 (stereo not given) | 18.1% |
| O=C(Nc1ccn(CCI)c(=O)n1)c1ccccc1 | 26.1% |
| CC1(C(=O)O)CCC(C(=O)Nc2ccccc2)C1(C)C (stereo not given) | 1.9% |
| NNc1cc(S(=O)(=O)O)cc(C(=O)O)c1O | 39.9% |
| CC(=O)O[C@H]1C[C@H]2[C@@H](OC(C)=O)/C=C3\C[C@](C)(C(=O)[C@H](O)C(=C1C)C2(C)C)[C@@H](O)C[C@@H]3OC(=O)[C@H](O)[C@H](c1ccccc1)N(C)C | 2.4% |
| COC(=O)COc1cc2c(cc1C(C)c1ccc(O)cc1)OCO2 (stereo not given) | 98.7% (active) |
| NC(=O)CO | 19.5% |
| N=c1c2ccccc2nc2oc3ccc(Cl)cc3n12 | -8.55% |
| COC(=O)C1CC=CCCC1=O (stereo not given) | 5.65% |
| COc1ccc(-c2cc(=O)c3c(O)cc(O)c(-c4cc(-c5cc(=O)c6c(O)cc(OC)cc6o5)ccc4OC)c3o2)cc1 | 20% |
| O=C1ON(c2ccccc2)C(c2cccc(Cl)c2)N1c1ccccc1 (stereo not given) | -16.1% |
| O=C(O)c1ccc(B(O)O)cc1[N+](=O)[O-] | 5.15% |
| CC(C)C(NC(=O)C(Cc1ccc(O)cc1)NC(=O)OCc1ccccc1)C(=O)O (stereo not drawn) (Cbz-Tyr-Val-OH; configuration not given here) | 1.8% |
| COc1cccc(-c2nc(-c3cnccn3)n(C3OC(CO)C(O)C3O)n2)c1 (stereo not given) | -22.6% |
| O=C1C(=Cc2cccnc2)C(=O)c2ccccc21 | 9% |
| O=C(Cc1c[nH]c2ccccc12)N/N=C/c1ccccc1[N+](=O)[O-] | 17.3% |
| N=C(N)SCc1cn2ccccc2n1 | -50.8% |
| CSCCC(NC=O)C(=O)O (stereo not given) | 3.8% |
| O=c1ccc2cc(Cl)ccc2o1 | -20.1% |
| COC(=O)C12OCC34C(CC(C(C)=O)C(C)(CC(=O)O)C3C(O)C1O)OC(=O)C(OC(=O)/C=C(\C)C(C)C)C24 (stereo not given) | 6.95% |
